Experimental data taken from PubChem BioAssay (NCATS).
Results filed as inconclusive are left out. Entries that show only a call come without a potency. Activity calls are given as the source filed them. Calls follow the shape of the dose curve; as a rule, active = well fitted inhibition curve with a large enough effect; inconclusive = small, poorly fitted or top-dose-only effect; inactive = flat fitted curve, though single readings scatter.

Test system: SC27B
Test: qHTS profiling for inhibitors of Plasmodium falciparum proliferation (AID 504749); also: nearly all actives have a fitted effect of over 60% in size
Conditions: P. falciparum in erythrocytes, SYBR Green DNA, 72 h; series mostly up to 28.7 µM
How it was run: (§1)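 Readout was DNA-dye fluorescence from lysed cultures, ex 485/em 535 nm. Parasitized red cells had grown 72 h with compound; data scaled between 0.29 uM artemisinin and DMSO wells and corrected using vehicle-only plates.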
Potency is read from the fitted curve at half-maximal effect.

| SMILES | Potency |
| --- | --- |
| CC(=O)Oc1ccc(C(=C2CCCCC2)c2ccc(OC(C)=O)cc2)cc1 | inactive |
| C1CCc2nnnn2CC1 | inactive |
| Cc1ccnc(NS(=O)(=O)c2ccc(N)cc2)n1 | inactive |
| CC1(C)CCC(NC(=O)[C@@H](N)CCC(=O)O)CC1 | inactive |
| Nc1cc(Cl)c(NC2=NCCN2)c(Cl)c1 | inactive |
| NCCC(O)(P(=O)(O)O)P(=O)(O)O | inactive |
| CC1=C(C(=O)OC(C)C)C(c2cccc([N+](=O)[O-])c2)C(C(=O)OC2CN(C(c3ccccc3)c3ccccc3)C2)=C(N)N1 (stereo not drawn) | 10 µM (active) |
| NCCc1ccn[nH]1 | inactive |
| O=C(O)c1cc2cc(Cc3cccnc3)ccc2o1 | inactive |
| CCN1CCC[C@H]1CNC(=O)c1c(OC)ccc(Br)c1OC | inactive |
| Nc1ccc(C(=O)Nc2ccccc2N)cc1 | inactive |
| N[C@H](CO)C(=O)O | inactive |
| CC(=O)OCC(=O)NCCCOc1cccc(CN2CCCCC2)c1 | inactive |
| CC(C)COC(=O)OCN1C(=O)CN(CCN2CC(=O)N(COC(=O)OCC(C)C)C(=O)C2)CC1=O | inactive |
| O=C1CCC(c2ccc(-n3ccnc3)cc2)=NN1 | inactive |
| N[C@@H](Cc1cnc[nH]1)C(=O)O | inactive |
| Nc1ccc(C(=O)O)cc1 | inactive |
| CC(C)(C)CC(C)(C)c1ccc(O)c(Cc2ccc(Cl)cc2Cl)c1 | 1.26 µM (active) |
| C[C@@H]1C(=O)NC2=Nc3cccc(Cl)c3CN21 | inactive |
| C[N+]1(CCCCC[N+]2(C)CCCC2)CCCC1 | inactive |

Test system: TAB109
Test: as above
Conditions: P. falciparum in erythrocytes, SYBR Green DNA, 72 h; series mostly up to 28.7 µM
How it was run: as §1

| SMILES | Potency |
| --- | --- |
| CC(=O)Oc1ccc(C(=C2CCCCC2)c2ccc(OC(C)=O)cc2)cc1 | inactive |
| C1CCc2nnnn2CC1 | inactive |
| Cc1ccnc(NS(=O)(=O)c2ccc(N)cc2)n1 | inactive |
| CO/N=C1\CN(c2nc3c(cc2F)c(=O)c(C(=O)O)cn3C2CC2)CC1CN (stereo not drawn) | 5.01 µM (active) |
| CC1(C)CCC(NC(=O)[C@@H](N)CCC(=O)O)CC1 | inactive |
| Nc1cc(Cl)c(NC2=NCCN2)c(Cl)c1 | inactive |
| NCCC(O)(P(=O)(O)O)P(=O)(O)O | inactive |
| C[C@@H]1CN(CCCn2c3ccccc3c3ccccc32)C[C@H](C)N1 | 11.2 µM (active) |
| CC1=C(C(=O)OC(C)C)C(c2cccc([N+](=O)[O-])c2)C(C(=O)OC2CN(C(c3ccccc3)c3ccccc3)C2)=C(N)N1 (stereo not drawn) | 6.31 µM (active) |
| NCCc1ccn[nH]1 | inactive |
| O=C(O)c1cc2cc(Cc3cccnc3)ccc2o1 | inactive |
| CCN1CCC[C@H]1CNC(=O)c1c(OC)ccc(Br)c1OC | inactive |
| Nc1ccc(C(=O)Nc2ccccc2N)cc1 | inactive |
| N[C@H](CO)C(=O)O | inactive |
| CC(=O)OCC(=O)NCCCOc1cccc(CN2CCCCC2)c1 | inactive |
| CC(C)COC(=O)OCN1C(=O)CN(CCN2CC(=O)N(COC(=O)OCC(C)C)C(=O)C2)CC1=O | inactive |
| O=C1CCC(c2ccc(-n3ccnc3)cc2)=NN1 | inactive |
| N[C@@H](Cc1cnc[nH]1)C(=O)O | inactive |
| Nc1ccc(C(=O)O)cc1 | inactive |
| CCCCC1=NC2(CCCC2)C(=O)N1Cc1ccc(-c2ccccc2-c2nn[nH]n2)cc1 | inactive |
| CC(C)(C)CC(C)(C)c1ccc(O)c(Cc2ccc(Cl)cc2Cl)c1 | 2 µM (active) |
| C[C@@H]1C(=O)NC2=Nc3cccc(Cl)c3CN21 | inactive |
| C[N+]1(CCCCC[N+]2(C)CCCC2)CCCC1 | inactive |
